Sampled rows, rich in hits. Any-hit rate of the full collection: about 4.2%.
NALP3 yeast inh = blocks the NALP3 inflammasome reconstituted in yeast | Yeast reconstituted NLRP3/ASC/caspase-1, beta-gal luminescence, 24 h | inhibition, % at 10 µM | hit rate 0.39% among 330,000 | AID 2825;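 active = inhibition of 50% or more; inactive = inhibition below 50%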
NALP1 yeast inh = NALP1 inhibition; hit rate 0.61% among 280,000; inhibition, % at 10 µM; S. cerevisiae NALP1/ASC/caspase-1 growth, X-gal OD620, 72 h; in the data active = inhibition mostly above about 24%, no sharp cut-off; inactive = mostly below about 32%
TIM10 inh = inhibits growth of TIM10 yeast strain; inhibition, % at 10 µM; AID 463195; S. cerevisiae TIM10 strain growth, BacTiter-Glo luminescence, 24 h; hit rate 1.4% among 330,000;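 active = inhibition of 40% or more at the single tested concentration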;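 also: wild-type TIM10 isogenic control strain grown at permissive 25 °C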
tim23-1 inh = inhibits growth of tim23-1 mutant yeast; inhibition, % at 20 µM; S. cerevisiae tim23-1 growth, BacTiter-Glo luminescence, 24 h; hit rate 1.3% among 330,000;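 active = growth inhibition of the mutant yeast at or above 50%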;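 also: temperature-sensitive mutant grown at 25 °C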
tim10-1 inh = growth inhibitors of tim10-1 mutant yeast; S. cerevisiae tim10-1 ts strain growth, BacTiter-Glo, 24 h; inhibition, % at 20 µM; hit rate 2.2% among 330,000;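 active = inhibition of at least 40%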;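 also: mutant grown at 25 °C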
PfHsp90 yeast 2 = reduces growth (ATP signal) of yeast expressing P. falciparum Hsp90; S. cerevisiae expressing PfHsp90, BacTiter-Glo ATP, 48 h; yeast lacking PDR1 and PDR3 efflux regulators; inhibition, % at 9.4 µM; hit rate 0.32% among 310,000; AID 504621;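 active = every replicate shows inhibition above about 80%, whatever the replicate mean, limit read from the data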
tim10-1 confirm = confirmation of tim10-1 mutant yeast growth inhibitors | shares compounds with tim10-1 inh | S. cerevisiae tim10-1 ts strain growth, BacTiter-Glo, 24 h | inhibition, % at 20 µM | hit rate 56% among 7,400 | AID 463213;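 active = inhibition of yeast growth at or above a set limit in either of two repeat tests at 20 µM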;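 also: tim10-1 mutant grown at permissive 25 °C to find synthetic lethal compounds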
tim10 confirm = TIM10 yeast growth inhibition, confirmed; shares compounds with TIM10 inh; S. cerevisiae tim10 strain growth, BacTiter-Glo luminescence, 24 h; inhibition, % at 10 µM; hit rate 63% among 4,600; AID 463215;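 active = inhibition of yeast growth at or above a set limit in either of two replicates at 10 µM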; also: this counterscreen used the strain with wild-type TIM10
tim23-1 confirm = tim23-1 yeast growth inhibition, confirmed | AID 463218 | S. cerevisiae tim23-1 growth, BacTiter-Glo luminescence, 24 h | inhibition, % at 20 µM | shares compounds with tim23-1 inh | hit rate 83% among 4,400;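 active = inhibition above about 39% in either of two replicate wells at 20 µM, limit read from the data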;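 also: temperature-sensitive tim23-1 mutant grown at 25 °C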
Numbers stand for hits; 0 = inactive; - = no result given.

SMILES	NALP3 yeast inh	NALP1 yeast inh	TIM10 inh	tim23-1 inh	tim10-1 inh	PfHsp90 yeast 2	tim10-1 confirm	tim10 confirm	tim23-1 confirm
O=C1c2cccc3c([N+](=O)[O-])ccc(c23)C(=O)N1c1ccccn1	0	0	77	80	94	0	89	0	77
CN(C1=C(NC(=O)c2ccc(Cl)cc2)C(=O)c2ccccc2C1=O)c1ccccc1	0	0	66	68	65	0	61	0	72
Oc1c(Br)cc(Br)cc1/C=N/c1nccs1	0	-	0	75	46	0	34	-	90
CCN1C[C@@H]2[C@@H]3C(=O)N(Cc4ccccc4)C(=O)[C@@H]3[C@](Cc3ccccc3)(C1=O)N2C(=O)c1ccc(Br)cc1	-	-	-	-	-	0	-	-	-
N/C(=N\OC(=O)CCC1CCCC1)c1cccc([N+](=O)[O-])c1	0	0	0	50	48	0	38	-	0
CCCCN1C(=O)NC(NC(=O)c2ccco2)(C(F)(F)F)C1=O (centres undefined)	0	0	0	0	0	0	-	-	-
O=C1NCCN/C1=C\C(=O)c1ccc(F)cc1	0	0	0	0	0	0	-	-	-
O=C(COc1ccc(Br)cc1Cl)NC(=O)NC1CCCC1	0	-	0	56	42	0	41	-	55
C[C@H](CO)N1C[C@H](C)[C@@H](CN(C)C(=O)Nc2ccc3c(c2)OCO3)Oc2c(NC(=O)Nc3ccc4c(c3)OCO4)cccc2C1=O	0	-	0	0	0	0	-	-	-
O=C(c1ccccc1)c1coc2c1C(=O)c1ccccc1C2=O	0	0	73	66	81	0	76	69	79
CC(=O)Nc1ccc(N=Cc2c(O)c(C(=O)Nc3ccccc3)cc3ccccc23)cc1	0	0	63	64	49	-	0	0	0
O=C(NC(=O)c1ccccc1F)OCc1ccc(Cl)cc1Cl	0	0	0	50	46	0	0	-	45
O=C(Nc1ccnn1C1CCN(C2CCCC2)CC1)c1ccccc1	0	0	0	0	0	0	-	-	-
O=C(COC(=O)c1ccc([N+](=O)[O-])o1)Nc1ccc(F)cc1	0	-	0	0	0	0	-	-	-
Fc1ccc(CN2CCN(c3ncnc4scc(-c5ccc(F)cc5)c34)CC2)cc1	0	0	0	54	50	0	46	-	53
Cc1ccc(OCCCC(=O)ON=C(N)c2ccccc2C)cc1	0	-	41	62	60	0	64	50	61
O=S(=O)(c1ccc(Cl)cc1)N1CCC(O)(CN2CCN(Cc3ccccc3)CC2)CC1	0	0	0	0	0	0	-	-	-
O=C1OCCN1C(=O)[C@H]1[C@H](c2ccc(F)cc2)C(c2cccc(Cl)c2)=NN1c1ccccc1	-	-	0	0	0	0	-	-	-
O=C(CSc1nc(=O)n(CCN2CCOCC2)c2c1CCCC2)Nc1cccc([N+](=O)[O-])c1	0	-	0	0	0	0	-	-	-
CCOC(=O)c1ccccc1NC(=O)CSc1nnnn1C1CCCCC1	0	0	0	53	43	-	0	-	0
Fc1ccc(NC(=S)NCCc2ccccc2)c(F)c1F	0	0	41	51	40	0	0	35	49
O=C1CC(c2cccc(Cl)c2)c2cc3c(cc2N1)CCC3 (centres undefined)	0	0	0	60	41	0	0	-	57
COc1ccc(C(=O)/C=C/C(=O)N(CC(=O)NC2CCCCC2)CC2CCCO2)c(O)c1 (centres undefined)	0	0	49	51	46	0	56	52	60
CN1/C(=C\C(=O)Nc2cccnc2)c2ccccc2CC1(C)C	0	0	0	0	0	0	-	-	-
Cc1ccc(Cl)c2sc(NC(=O)C3=COCCO3)nc12	0	0	42	72	61	0	51	41	54
O=C(COc1ccc(Cl)cc1Cl)NC(=O)NC1CCCC1	0	-	0	0	0	-	-	-	-
CC(SC#N)C(=O)C12CC3CC(CC(C3)C1)C2 (centres undefined)	0	0	55	66	53	0	39	41	50
COc1cc(/C=C/c2sc3ccccc3[n+]2CCCS(=O)(=O)[O-])ccc1O	0	0	0	52	45	0	44	-	50

Source: PubChem (several laboratories)
